According to article PMC5540273 (PLoS ONE, 2017):

What was measured:
Conditions in all cases: concentration: 1 μM, replicates: in singlicate; n = 1
PIK3C2G = tested on: PIK3C2G
PIK3CA = tested on: PIK3CA
PIK3CB = tested on: PIK3CB
PIK3CD = tested on: PIK3CD
PIK3CG = tested on: PIK3CG
PIK4CB = tested on: T1, PIK4CB
T1 construct: gene PI4KB

PIKFYVE = tested on: PIKFYVE
PIM1 = tested on: PIM1
PIM2 = tested on: PIM2
PIM3 = tested on: PIM3
PIP5K1A = tested on: PIP5K1A
PIP5K1C = tested on: PIP5K1C
PIP5K2B = tested on: PIP5K2B
PIP5K2C = tested on: T2, PIP5K2C
T2 construct: gene PIP4K2C

PKAC-alpha = tested on: T3, PKAC-alpha
T3 construct: gene PRKACA

PKAC-beta = tested on: T4, PKAC-beta
T4 construct: gene PRKACB

PKMYT1 = tested on: PKMYT1
PKN1 = tested on: PKN1
PKN2 = tested on: PKN2
PLK1 = tested on: PLK1
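Also: KINOMEscan kinase panel screen.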

Row | Structure (SMILES) | %Inh (PIK3C2G) [%] | %Inh (PIK3CA) [%] | %Inh (PIK3CB) [%] | %Inh (PIK3CD) [%] | %Inh (PIK3CG) [%] | %Inh (PIK4CB) [%] | %Inh (PIKFYVE) [%] | %Inh (PIM1) [%] | %Inh (PIM2) [%] | %Inh (PIM3) [%] | %Inh (PIP5K1A) [%] | %Inh (PIP5K1C) [%] | %Inh (PIP5K2B) [%] | %Inh (PIP5K2C) [%] | %Inh (PKAC-alpha) [%] | %Inh (PKAC-beta) [%] | %Inh (PKMYT1) [%] | %Inh (PKN1) [%] | %Inh (PKN2) [%] | %Inh (PLK1) [%]
1 | CC(C)NCC(Cc1ccccc1)NC(=O)c1cc(Br)c(-c2ccnc3[nH]ccc23)s1.Cl.Cl (centres unmarked) [GSK1383281] | 0 | 0 | 0 | 0 | 0 | 0 | 0 | 11 | 0 | 0 | 14 | 49 | 17 | 37 | 99.4 | 99 | 0 | 40 | 57 | 0
2 | COc1cccc(NC(=O)NCCNc2ccnc(Nc3ccc(F)cc3)n2)c1 [GSK1379879] | 10 | 0 | 0 | 0 | 0 | 0 | 8 | 13 | 0 | 0 | 40 | 63 | 13 | 29 | 0 | 0 | 1 | 12 | 0 | 0
3 | Fc1cc(Cl)ccc1Nc1ccnc2cc(-c3ccc(CN4CCSCC4)o3)ccc12 [GW560106] | 0 | 0 | 0 | 9 | 0 | 0 | 1 | 8 | 0 | 0 | 30 | 59 | 9 | 74 | 27 | 22 | 0 | 0 | 0 | 0
4 | COc1cccc(CC(=O)N2CCc3cc(-c4cn(C)c5ncnc(N)c45)ccc32)c1 [GSK2608899] | 0 | 6 | 14 | 0 | 27 | 0 | 0 | 19 | 0 | 2 | 0 | 10 | 34 | 0 | 4 | 12 | 10 | 19 | 0 | 9
5 | Cl.Cl.NCC(NC(=O)c1cc(-c2cccnc2)c(-c2ccnc3[nH]ccc23)s1)c1ccccc1 (centres unmarked) [GSK1323434] | 0 | 0 | 0 | 2 | 0 | 0 | 59 | 16 | 0 | 0 | 29 | 80 | 10 | 65 | 95.7 | 91.2 | 10 | 0 | 0 | 2
6 | CC(C)c1nc(-c2cccc(NS(=O)(=O)c3c(F)cccc3F)c2)c(-c2ccnc(Nc3ccc(N4CCOCC4)nc3)n2)s1.Cl [GSK1723980] | 0 | 0 | 0 | 0 | 0 | 0 | 0 | 0 | 0 | 0 | 0 | 20 | 18 | 85 | 0 | 0 | 0 | 16 | 0 | 0
7 | Cc1cccc(Nc2nc(NCCN)ncc2C(N)=O)c1 [GSK1292139] | 0 | 0 | 0 | 2 | 2 | 22 | 0 | 28 | 35 | 58 | 50 | 83 | 15 | 20 | 0 | 0 | 7 | 18 | 29 | 6
8 | CNc1nccc(-c2ccc3c(N)n[nH]c3c2)n1 [GSK2206003] | 1 | 0 | 0 | 0 | 17 | 0 | 0 | 18 | 0 | 13 | 54 | 60 | 32 | 35 | 23 | 4 | 4 | 0 | 0 | 6
9 | CSc1ccc(NC2=C(c3ccc(Cl)cc3)C(=O)NC2=O)cc1 [SB-317658] | 15 | 0 | 24 | 54 | 0 | 27 | 0 | 1 | 0 | 12 | 0 | 0 | 43 | 0 | 16 | 16 | 10 | 7 | 9 | 4
10 | CC(C)c1nc(-c2ccc(F)c(NS(=O)(=O)c3c(F)cccc3F)c2)c(-c2ccnc(Nc3ccc(N4CCOCC4)nc3)n2)s1 [GSK1804250] | 0 | 0 | 0 | 10 | 0 | 0 | 66 | 7 | 0 | 0 | 0 | 46 | 9 | 78 | 1 | 0 | 4 | 59 | 12 | 15
11 | Cc1cc(-c2c(-c3ccc(F)cc3)ncn2CCCN2CCOCC2)nc(N)n1 [SB-222517] | 20 | 23 | 0 | 0 | 36 | 46 | 0 | 11 | 26 | 15 | 0 | 0 | 0 | 0 | 26 | 16 | 4 | 0 | 10 | 12
12 | Cc1ccc(NC(=O)c2ccnc(N3CCCCC3)c2)cc1-c1ccc(C(=O)NCC2CC2)cc1 [GW775610] | 0 | 0 | 0 | 0 | 36 | 8 | 24 | 0 | 0 | 0 | 0 | 5 | 0 | 14 | 0 | 10 | 8 | 0 | 0 | 0
13 | Cc1nn2c(=O)cc(N3CCO[C@H](C)C3)nc2n1Cc1cccc(Cl)c1Cl [GSK2373693] | 89 | 23 | 0 | 100 | 94 | 11 | 8 | 10 | 0 | 0 | 0 | 83 | 4 | 0 | 23 | 14 | 62 | 43 | 0 | 0
14 | COc1ccc(NC(=O)c2ccoc2)cc1-c1ccc(C(=O)NCC2CC2)cc1 [GW810437] | 0 | 9 | 24 | 0 | 12 | 20 | 31 | 0 | 12 | 0 | 7 | 0 | 0 | 0 | 15 | 15 | 0 | 0 | 0 | 50
15 | CS(=O)(=O)c1cccc(CNc2nc(Nc3ccc4c(c3)CCC(=O)N4)ncc2C(F)(F)F)c1 | 9 | 0 | 3 | 0 | 0 | 0 | 28 | 10 | 0 | 32 | 61 | 58 | 59 | 69 | 0 | 0 | 0 | 49 | 2 | 0
16 | Cc1ccc(NC(=O)c2ccc(Cl)c(Cl)c2)cc1-c1ccc(C(=O)Nc2ccncc2)cc1 [GSK1398460] | 0 | 3 | 69 | 0 | 0 | 3 | 0 | 0 | 0 | 3 | 0 | 0 | 0 | 0 | 13 | 7 | 31 | 1 | 15 | 0
